What was measured:
Details in all cases: concentration: 10 µM; 24 h
[1] = test system: HCC1569; test: cell number relative to DMSO (% of DMSO); higher = more cells (less growth inhibition / toxicity)
Method in brief: (§1)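 After 24 h at 37 °C with compounds at 10 µM, in triplicate, HCC1569 and TDF cells were fixed with 3.7% formaldehyde. Immunostaining used a rabbit anti-H1.0 antibody and an AlexaFluor 647 secondary, with DAPI, and six fields per well were imaged at ×10. H1.0 nuclear intensity or cell number is presented as percent of the plate control, from the median of replicates, with HCC1569 values smoothed for positional effects.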

[2] = test system: TDF; test: as above
Method in brief: as §1

[3] = test system: TDF; test: H1.0 immunofluorescence intensity relative to DMSO (% of DMSO); higher = stronger H1.0 induction, active = 120 or more
Method in brief: as §1

[4] = test system: HCC1569; test: H1.0 immunofluorescence intensity relative to DMSO (% of DMSO); higher = stronger H1.0 induction, active = 140 or more
Method in brief: as §1
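Wherever H1.0 immunofluorescence intensity relative to DMSO is given: TDF is a line of transformed human dermal fibroblasts of mesenchymal origin.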
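Wherever cell number relative to DMSO is given: TDF denotes transformed human dermal fibroblasts of mesenchymal origin.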

| SMILES | cell number [1] | cell number [2] | H1.0 immunofluorescence intensity [3] | H1.0 immunofluorescence intensity [4] |
| --- | --- | --- | --- | --- |
| CN1Cc2c(N)cccc2C(c2ccccc2)C1.O=C(O)C=CC(=O)O (stereo not given) [Nomifensine maleate] | 102 | 104 | 89 (inactive) | 101 (inactive) |
| CCCCCCCCCCCCCCC(=O)O [Pentadecanoic acid] | 99 | 92.6 | 105 (inactive) | 107 (inactive) |
| Cc1cccc(-c2nn(C(=S)Nc3ccccc3)cc2-c2ccnc3ccccc23)n1 | 98.7 | 97.7 | 82.2 (inactive) | 134 (inactive) |
| OCc1ccc(-c2nn(Cc3ccccc3)c3ccccc23)o1 | 102 | 106 | 98.9 (inactive) | 106 (inactive) |
| Nc1c2c(nc3ccccc13)CCCC2O.O=C(O)C=CC(=O)O (stereo not given) [Hydroxytacrine] | 106 | 101 | 91.5 (inactive) | 101 (inactive) |
| CCCCCCCCCCCCCCC(O)C(O)C(N)CO (stereo not given) [Phytosphingosine] | 98.8 | 75.6 | 124 (active) | 104 (inactive) |
| CCn1c(-c2nonc2N)nc2c(C#CC(C)(C)O)ncc(OCC3CCCNC3)c21 (stereo not given) | 72.9 | 71.5 | 103 (inactive) | 120 (inactive) |
| CCCCCCCCCCCCCCCCOCC(COP(=O)([O-])OCC[N+](C)(C)C)OC (stereo not given) [1-Hexadecyl-2-methylglycero-3 PC] | 101 | 95.4 | 104 (inactive) | 102 (inactive) |
| CCC(CO)Nc1nc(NCc2ccc(-c3ccccn3)cc2)c2ncn(C(C)C)c2n1 [CR8, (S)-Isomer] | 52.6 | 23.5 | 124 (active) | 128 (inactive) |
| CCCCCCCCCCCCCCCC(=O)NC(COP(=O)(O)O)C(=O)O (stereo not given) | 102 | 109 | 92 (inactive) | 98.9 (inactive) |
| CC(C)NCC(O)c1ccc(O)c(O)c1.O=C(O)C(O)C(O)C(=O)O (stereo not drawn) [R(-)-Isoproterenol (+)-bitartrate] | 99.2 | 79.3 | 99 (inactive) | 120 (inactive) |
| CC(=O)OCC(=O)C1(O)CCC2C3CCC4=CC(=O)CCC4(C)C3C(O)CC21C (stereo not given) [Hydrocortisone 21-acetate] | 99.8 | 104 | 78 (inactive) | 109 (inactive) |
| COC(=O)Nc1nc2ccc(C(=O)c3ccccc3)cc2[nH]1 [Mebendazol] | 69.2 | 11.6 | 188 (active) | 127 (inactive) |
| CCCCCCCCCCCCCCC(F)C(=O)O (stereo not given) [2-Fluoropalmitic acid] | 105 | 102 | 99.7 (inactive) | 104 (inactive) |
| O=C1CCc2cc(OCCCCc3nnnn3C3CCCCC3)ccc2N1 [Cilostazol] | 101 | 109 | 90.2 (inactive) | 97 (inactive) |
| COc1cc2ncn(-c3cc(OCc4ccccc4S(C)(=O)=O)c(C#N)s3)c2cc1OC [IKK-3 Inhibitor IX] | 85.9 | 109 | 84.2 (inactive) | 127 (inactive) |
| Cl.O=c1n(CCCN2CCN(c3cccc(Cl)c3)CC2)nc2ccccn12 [Trazodone hydrochloride] | 102 | 116 | 89.5 (inactive) | 101 (inactive) |
| CON=C(C(=O)NC1C(=O)N2C(C(=O)[O-])=C(COC(C)=O)CSC12)c1csc(N)n1.[Na+] (stereo not given) [Cefotaxime sodium] | 103 | 117 | 92.3 (inactive) | 87 (inactive) |
| O=c1[nH][nH]c2nnc(-c3c(-c4ccccc4)nn4ccccc34)cc12 [ERK Inhibitor II,                   Negative control] | 98.3 | 98.8 | 95.5 (inactive) | 122 (inactive) |
| O=C(O)C1=CC(=NNc2ccc(S(=O)(=O)Nc3ccccn3)cc2)C=CC1=O [Sulfasalazine] | 106 | 102 | 93 (inactive) | 88.7 (inactive) |
| CCCCCC(O)C=CC=CCC=CCCCC(=O)O (stereo not given) | 100 | 90.9 | 97 (inactive) | 97.1 (inactive) |
| CCN(CC)CCNC(=O)c1cc(Cl)c(N)cc1OC.Cl [Metoclopramide hydrochloride] | 107 | 106 | 94.3 (inactive) | 87.4 (inactive) |
| CNC(=O)C1OC(n2cnc3c(NCc4cccc(I)c4)ncnc32)C(O)C1O (stereo not given) | 102 | 114 | 87.4 (inactive) | 82.1 (inactive) |
| COc1cccc(OC)c1OCCNCC1COc2ccccc2O1.Cl (stereo not given) [WB-4101 hydrochloride] | 102 | 101 | 93.7 (inactive) | 93.3 (inactive) |
| CCCCCC=CCC=CCCCCCCCC(=O)O [9(E),12(E)-Octadecadienoic acid] | 96.5 | 107 | 100 (inactive) | 108 (inactive) |

Source: the supplement of paper PMC7156485
